# Screening results: PubChem, several laboratories
# Sampled rows, rich in hits. Any-hit rate of the full collection: about 3.1%.
# PP5 inh: inhibitors of human protein phosphatase 5 (PP5) | AID 1987 | P53041 | hit rate 0.18% among 320,000 | purified PP5c, OMFP substrate fluorescence | inhibition, % at 6.7 µM;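 active means inhibition above the campaign's mean inhibition across all tested compounds plus 3 SD, cut at about 9.5% in these data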;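 further: 0% = DMSO only and 100% = 100 µM cantharidin control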
# Target sequence (P53041 whole entry, looked up): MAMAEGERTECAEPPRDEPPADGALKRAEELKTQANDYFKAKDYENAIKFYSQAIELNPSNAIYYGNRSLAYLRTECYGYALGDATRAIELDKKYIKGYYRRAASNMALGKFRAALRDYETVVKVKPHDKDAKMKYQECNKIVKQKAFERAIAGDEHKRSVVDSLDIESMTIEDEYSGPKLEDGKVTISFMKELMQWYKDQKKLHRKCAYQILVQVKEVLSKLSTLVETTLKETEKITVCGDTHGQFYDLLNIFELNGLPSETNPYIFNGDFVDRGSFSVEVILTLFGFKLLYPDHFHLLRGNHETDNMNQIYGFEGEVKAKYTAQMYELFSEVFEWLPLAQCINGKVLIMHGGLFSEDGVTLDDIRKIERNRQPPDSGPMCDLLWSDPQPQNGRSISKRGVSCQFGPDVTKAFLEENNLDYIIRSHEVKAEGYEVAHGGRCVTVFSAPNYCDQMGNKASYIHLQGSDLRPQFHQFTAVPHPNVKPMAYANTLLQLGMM
# CSC inhib: cancer stem cell inhibition. inhibition, % at 7.5 µM. hit rate 1.1% among 300,000. cancer stem cell-like cells viability, luminescence; in the data active means inhibition above about 75%; tested in HMLE shEcad cells
# PP1 inh: counter-screen for PP5 inhibitors: inhibitors of human PP1-alpha; P62136; purified PP1alpha, OMFP fluorescence; inhibition, % at 6.7 µM; hit rate 0.9% among 320,000; AID 2235;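 active means inhibition above the mean inhibition of all tested compounds plus 3 SD, computed separately for each screening campaign, cut at about 15% in these data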
# SKKanGAS inh: blocks kanamycin growth of S. pyogenes SKKanGAS strain; hit rate 1.3% among 300,000; inhibition, % at 7.5 µM; BacTiter-Glo, 6 h;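 active means mean replicate score, as percent of positive control median, at least 50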;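 further: strain carries kanamycin resistance gene driven by streptokinase promoter and grows in 40 µg/ml kanamycin; loss of luminescence reflects streptokinase promoter inhibition or plain growth inhibition; 0% = median of DMSO wells and 100% = positive control at its reference dose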
# Beta cell apopt: blocks beta cell apoptosis. INS-1E cytokine-induced death, ATP luminescence, 48 h; percent of positive-control rescue, neutral wells zero. protection from apoptosis, % (test concentration not listed). hit rate 0.8% among 300,000. AID 435005;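 active means Every replicate reaches about 75%, or at least half do and their mean reaches it too, limit read from the data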;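 further: 0% = cytokine-treated negative control wells and 100% = positive control rescue; higher means more ATP so stronger rescue from cytokine killing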
# PP1 inh confirm: confirmation of human PP1 phosphatase inhibitors; shares compounds with PP1 inh; purified PP1alpha, OMFP substrate fluorescence; inhibition, % at 6.7 µM; hit rate 52% among 1,900; AID 2358;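 active means mean PP1 inhibition above a set limit taken from the earlier primary screen, cut at about 15% in these data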
# PP5 inh counter: PP5 phosphatase inhibition, counter-screen for PP1 inhibitors. shares compounds with PP1 inh. purified PP5c, OMFP fluorescence. inhibition, % at 6.7 µM. hit rate 4% among 1,900. AID 2360;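 active means mean PP5 inhibition over triplicate wells above about 9.5% taken from the earlier PP1 screen, limit read from the data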
# * marks the source's active call; other numbers are inactive results; · = not tested or not shown.
SMILES,PP5 inh,CSC inhib,PP1 inh,SKKanGAS inh,Beta cell apopt,PP1 inh confirm,PP5 inh counter
O=C(CSc1nc2ccccc2c(=O)n1-c1ccc(Cl)cc1)N/N=C/C=C/c1ccccc1[N+](=O)[O-],3,·,15,4,6,·,·
CCN(CC)CCNC(C(=O)Nc1cccc(C(C)=O)c1)c1ccccc1 (stereo not given),-1,-8,1,-2,-3,·,·
Cc1[nH]c2ccccc2c1C(=O)C(C)OC(=O)C1CCC1 (stereo not given),5,·,28*,-7,0,0,-1
Cc1cc(C(C)(C)CC(C)(C)C)ccc1OCCOCC[N+](C)(C)Cc1ccccc1,5,118*,30*,·,100*,7,3
CCOC(=O)c1cc(-c2cccs2)nc2c1c(C)nn2-c1ccccn1,1,104*,23*,58*,65,25*,-2
CCOC(=O)CSc1nnc(CNc2ccc(Cl)cc2)n1-c1ccccc1,1,-10,-1,0,-1,·,·
Cc1ccc(C)c(N2CCN(C(=O)c3ccc(Cn4c(=S)[nH]c5ccc(N6CCOCC6)cc5c4=O)cc3)CC2)c1,3,25,30*,25,-4,13,-2
COc1cc(/C=C/c2ccc3cccc(O)c3n2)cc(Cl)c1OC,0,91*,18*,107*,64,26*,1
O=C(O)CN(c1cccc(C(F)(F)F)c1)S(=O)(=O)c1ccccc1,0,0,0,4,-1,·,·
CCC(=O)N1C(C(=O)O)CSC1c1ccc(OC)cc1 (stereo not given),-1,·,31*,2,-3,-2,-4
CC(C)N1C(=O)CCC1C(=O)NCc1cccs1 (stereo not given),3,-4,-2,-1,-1,·,·
C=CCNC(=O)c1c(CSc2ccc(Cl)cc2)noc1C(=O)NCCC,2,14,4,3,1,·,·
Cc1ccc(CNC(=O)c2ccc(N3CCC4(CC3)CC(c3ccccc3)=NO4)c(NC(=O)c3ccco3)c2)cc1,3,-11,20*,22,5,16*,-2
NC(=O)CCCn1c(C(=O)c2ccc(Cl)cc2)c2ccc([N+](=O)[O-])cc2[n+]1[O-],2,4,-2,23,39,·,·
CCN(CC)CCNC(=O)CCc1c(C)nc2c(c(C)nn2-c2ccc(C)cc2)c1C,·,24,·,1,-3,·,·
CC1=C(C(=O)O)N2C(=O)C(NC(=O)c3nn(C)c(C)c3Cl)C2SC1 (stereo not given),0,·,-6,-15,0,·,·
O=S(=O)(Cc1cc(NCc2ccccc2)nc(-c2ccccn2)n1)c1ccccc1,1,10,39*,56*,·,46*,0
CCCn1c(=O)c(C(=O)NCc2ccccc2)c(O)c2ccccc21,-2,40,2,13,-3,·,·
O=C(Nc1nc(-c2cccnc2)cs1)c1ccccc1Cl,0,-1,20*,-3,-1,23*,-6
CCOC(=O)c1sc(Nc2cccc(C)c2C)nc1C,1,1,0,5,5,·,·
COc1cccc(OC)c1NC(=O)c1nc2c(nnn2Cc2ccccc2Cl)c(=O)[nH]1,5,4,2,33,-1,·,·
COc1ccc(Cc2nnc(NC(=O)Nc3cccc(OC)c3)s2)cc1,-1,1,18*,-11,5,15*,-3
COc1ccc(N2Cc3ccc(C(=O)N/N=C\c4ccc(O)cc4O)cc3C2)cc1,4,91*,19*,8,13,13,-3
Cc1noc(C)c1C(=O)Nc1ccccc1C(=O)NCCc1ccccc1,4,1,21*,-3,-1,0,-2
CCCn1c(NC(=O)c2ccc(C)cc2)nc2ccccc21,3,25,6,44,34,·,·
SMILES,PP5 inh,CSC inhib,PP1 inh,SKKanGAS inh,Beta cell apopt,PP1 inh confirm,PP5 inh counter
Cc1[nH]c(=O)[nH]c(=O)c1CSc1nnc(CCCCCNC(=O)OC(C)(C)C)o1,1,-8,23*,9,-2,-3,-3
c1cc2ccc3ccc(-n4cnnn4)c4ccc(c1)c2c34,1,12,20*,5,17,23*,-1
COc1cccc(CN(C)C(=O)c2cc(COc3c(F)cccc3F)on2)c1,1,7,-1,0,0,·,·
Cc1cc(N/N=C\c2ccccc2)nc(-c2ccccc2O)n1,5,53,2,25,19,·,·
CC(C)=CC(=O)OCC(=O)NC1CCCc2ccccc21 (stereo not given),0,-3,3,-9,4,·,·
O=[N+]([O-])c1ccc(C2CN=C(Nc3ccccc3)S2)cc1 (stereo not given),2,-3,0,17,-8,·,·
C#CCOCCOCCOCCNc1nc(N2CCN(C(=O)CCCCCCCCCCNC(=O)[C@H](CCCCN)n3cc(CCO)nn3)CC2)nc(N2CCN(C(=O)CCCCCCCCCCNC(=O)[C@H](CCCCN)n3cc(C[C@@H](C)CC)nn3)CC2)n1,5,95*,41*,·,83*,13,0
COc1cc(/C=N/Nc2nc(Nc3ccccc3)nc(-n3nc(C)cc3C)n2)cc(OC)c1OC,6,102*,24*,75*,72,34*,3
CCOC(=O)c1ccc(-n2c(O)c(/C=N/NC(=O)C3COc4ccccc4O3)c3ccccc3c2=O)cc1 (stereo not given),-2,35,31*,103*,2,33*,-2
O=C1C=C(O)c2cccc(O)c2C1=O,5,-9,-2,·,3,·,·
O=C(c1ccc(Cl)cc1)N1CCOc2ccccc21,·,-4,·,0,41,·,·
C#CCOCCOCCOCCNc1nc(N2CCN(C(=O)CCCCCCCCCCNC(=O)[C@@H](CCSC)n3cc(CCO)nn3)CC2)nc(N2CCN(C(=O)CCCCCCCCCCNC(=O)[C@H](CCCN=C(N)N)n3cc(C[C@@H](C)CC)nn3)CC2)n1,4,67,49*,·,43,39*,4
COc1ccc(S(=O)(=O)Nc2ccc(F)c(F)c2)cc1C(=O)N1CCOCC1,-4,28,22*,7,7,-3,-5
Cc1c(NC(=S)NC(=O)c2ccc(-c3ccc(Cl)cc3)o2)cccc1C(=O)O,1,·,6,13,-27,·,·
Brc1ccc(CSc2ccc3nnc(-c4ccccn4)n3n2)cc1,-1,·,26*,1,·,20*,-5
COc1cc2nc(N3CCNCC3)nc(N)c2cc1OC,1,2,2,7,-7,·,·
